# Sampled rows, rich in hits. Any-hit rate of the full collection: about 6.6%.
# HT1080NT lethal: kills 2HG-producing HT-1080-NT fibrosarcoma cells. HT-1080-NT fibrosarcoma viability, CellTiter-Glo ATP luminescence, 48 h. Potency, µM (titrated, usually from 46.1 µM), inactives show at the top dose activity, negative = less viability, most hits filed as cytotoxic. 360,000 tested, 1.6% active. AID 686970;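 also: NT is the 2HG producing partner of a matched IDH1 knockdown line; 0% = DMSO-treated cells and -100% = media-only wells without cells; nearly all actives have a fitted effect of over 55% in size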
#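 Luminescent CellTiter-Glo readout after 48 hours of compound exposure at 37 degrees C defined viability of HT-1080-NT cells. Activity was normalized to DMSO wells and cell-free media wells; concentration-response curves were fitted and assigned curve classes.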
# HT1080 IDH1KD tx: HT-1080 IDH1 knockdown cell toxicity (counter line); HT-1080 IDH1 knockdown viability, ATP luminescence, 48 h; Potency, µM (series often up to 46.1 µM), for the others: top-dose activity, negative = toxicity, actives largely listed as cytotoxic; 360,000 tested, 2% active; AID 686971;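 also: 0% = DMSO wells and -100% = cell-free medium wells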
#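 Assay cells: HT-1080 with IDH1 knockdown, 750 per well, RPMI/5% FBS. Exposure: 48 h at 37 °C following 2 h pre-incubation. Read: CellTiter-Glo luminescence; fitted concentration-response, curve class assigned.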
# KB-3-1 cytotox: KB-3-1 parental cell cytotoxicity; KB-3-1 viability, CellTiter-Glo ATP luminescence, 72 h; Potency, µM (series often up to 46.1 µM), actives largely listed as cytotoxic; 400,000 tested, 1.4% active; AID 1347075; also: % is scaled to controls: 0 for no effect and ±100 for the full control effect; nearly all actives have a fitted effect of over 60% in size
#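 Screening of KB-3-1 cells (DMEM, 10% FBS, phenol-red free) ran from lowest to highest compound concentration; after 72 h at 37 °C viability was read luminescently and curves fitted.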
# KB-V1 cytotox: kills drug-selected multidrug resistant KB-V1 cells. KB-V1 MDR cells viability, CellTiter-Glo, 72 h. Potency, µM (titrated, usually from 46.1 µM), usual class: cytotoxic. 400,000 tested, 3.4% active; also: % is scaled to controls: 0 for no effect and ±100 for the full control effect; nearly all actives have a fitted effect of over 60% in size
#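 KB-V1 cells (P-gp-expressing MDR subline of KB-3-1) in phenol-red-free DMEM with 10% FBS were exposed to library compounds over a concentration series for 72 h at 37 degrees C. Viability read by CellTiter-Glo luminescence; concentration-effect curves fitted after normalization.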
# TGFb inhibitor: blocks TGF-b signaling. AID 588855. Potency, µM (top dose mostly 46.1 µM), for inactives: at the highest dose activity, negative = inhibition, most hits filed as inhibitors. HepG2 CAGA-GFP TGF-b/SMAD3 reporter, GFP fluorescence, 18 h; TGF-beta stimulated, 500 pg/mL final. 410,000 tested, 1.2% active; also: % is scaled to controls: 0 for no effect and ±100 for the full control effect; nearly all actives have a fitted effect of over 65% in size
#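 Smad-responsive CAGA-GFP expression was quantified in HEPG2 cells exposed to compounds and 500 pg/mL final TGF-beta for 18 h at 37 degrees C; unstimulated wells defined full inhibition.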
# HepG2 tox: counter-screen for TGF-b inhibitors: cytotoxicity in HepG2 cells; HepG2 CAGA-GFP viability, ATP luminescence, 18 h; Potency, µM (highest dose often 46.1 µM), for the others: at the highest dose activity change, negative = cytotoxicity, actives largely listed as cytotoxic; 410,000 tested, 0.76% active
#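 CellTiter-Glo luminescence gave cytotoxicity after 18 hours at 37 degrees C. The cells were HepG2 CAGA-GFP in 1% FBS DMEM, stimulated with 500 pg/mL TGF-beta after compound addition. %Activity was normalised to no-cell wells (complete cell-killing) and DMSO (no toxicity), and curves were fitted and classified.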
# Numbers without * were called inactive; i = inactive; ? = inconclusive; / = not tested or not shown; [ ] = another dose, or the depositor's remark. Calls follow the shape of the dose curve; as a rule, active = well fitted curve in the direction sought with a large enough effect; inconclusive = small, poorly fitted or top-dose-only effect, or another doubt; inactive = no such curve, though single readings can be large; an effect the other way counts as inactive or inconclusive. Potency is read from the fitted curve at half-maximal effect.
SMILES,HT1080NT lethal,HT1080 IDH1KD tx,KB-3-1 cytotox,KB-V1 cytotox,TGFb inhibitor,HepG2 tox
CC1CCN(CCCCOc2ccccc2-c2ccccc2)CC1,?,?,?,?,-28.7%,-57.2%
O=C(CSc1nc2c([nH]c3ccccc32)c(=O)n1-c1ccccc1F)Nc1cccc(Cl)c1,/,/,/,/,?,-34.3%
Cc1ccc(C(c2nnnn2C2CCCC2)N2CCc3ccccc32)cc1 (stereo not given),-3.1%,0.4%,i,20.6µM*,?,-17.7%
COCCNC(=O)Nc1cc(C(=O)NCc2ccc(C(C)C)cc2)ccc1N1CCCC1,/,/,i,i,0.0%,-6.4%
O=C(/C=C/Sc1ccccc1)c1ccccc1,2.82µM*,5.62µM*,i,i,10µM*,15.8µM*
Cc1ccc(C)c(S(=O)(=O)N2CCCOC2CNC(=O)C(=O)NCCC2=CCCCC2)c1 (stereo not given),5.7%,3.8%,i,5.17µM*,-16.8%,-40.4%
Cn1cc([N+](=O)[O-])c(C(=O)Nc2cc(Oc3cccnc3)cc([N+](=O)[O-])c2)n1,20.6µM*,18.4µM*,?,?,12.6µM*,-82.5%
CCCCCCCCC(=O)NC(NC(=S)N1CCOCC1)C(Cl)(Cl)Cl (stereo not given),?,11.2µM*,i,?,?,-73.0%
CCOc1ccc(OCCNC(=O)c2cc(C3CC3)nc3c2cnn3C(C)C)cc1,-5.8%,-23.9%,i,?,12.6µM*,-34.4%
CC(Oc1ccc(Cl)cc1Cl)C(=O)Nc1ccncc1 (stereo not given),?,?,i,9.2µM*,-9.0%,-37.8%
Cc1cc(CNC(=O)c2cccc([N+](=O)[O-])c2C)c2ccccc2n1,-28.5%,-21.2%,i,5.8µM*,0.0%,-2.8%
Cn1c(C(c2cc3ccccc3n2C)c2cc3ccccc3n2C)cc2ccccc21,/,/,18.4µM*,?,?,-99.7%
OCCN(CCO)CC(O)COc1ccc(Br)cc1 (stereo not given),4.4%,-0.4%,i,i,-7.5%,-15.2%
CCn1c(SCC(=O)N2CCC(C)CC2)nnc1-c1ccco1,-0.8%,19.4%,i,i,22.2%,-4.7%
CCOC(=O)c1cc(-c2ccc(F)cc2)n(CCC(=O)Nc2ccccc2OC)c1C,/,/,i,i,?,-30.9%
CC(CCO)Nc1nc2c(c(=O)n(C)c(=O)n2C)n1Cc1ccc(Br)cc1 (stereo not given),/,/,i,i,7.9%,-10.0%
CCN(C(=O)Cn1c(SCc2ccccc2F)nc2cccnc21)c1ccccc1,/,/,/,/,?,-29.6%
CCc1ccc(CNC(=O)CCSCc2ccccc2F)cc1,/,/,/,/,0.9%,-2.6%
CCC(=O)N1CCc2cc(Br)cc(S(=O)(=O)N(CC)Cc3ccccc3)c21,/,/,i,i,?,-5.7%
COC(=O)c1ccccc1NC(=O)Cn1nnc2sc(-c3ccccc3)cc2c1=O,/,/,i,i,0.3%,-1.5%
C[C@H]1CCCCO[C@@H](CN(C)S(=O)(=O)c2ccc(F)cc2)[C@@H](C)CN([C@@H](C)CO)C(=O)c2cc(NC(=O)Nc3ccc4c(c3)OCO4)ccc2O1,-4.7%,-3.7%,i,i,1.1%,-7.5%
COc1ccc(C2=NC3(CCCCCC3)N(CC(=O)Nc3ccc(C)c(C)c3)C2=O)cc1,/,/,/,/,/,5.0%
CCOC(=O)c1[nH]c(C)c(C(=O)Nc2cc(Cl)ccc2C)c1C,0.316µM*,0.0891µM*,?,0.461µM*,4.2%,1.3%
COC(=O)N1C(=O)[C@](c2ccccc2)(C(C)C)N1C(=O)OC,-1.1%,-0.4%,i,i,-49.2%,-38.1%
CC(=O)c1cccc(NC(=O)c2cc(-c3ccc(Cl)s3)nc3ccccc23)c1,/,/,i,i,5.3%,-5.6%
SMILES,HT1080NT lethal,HT1080 IDH1KD tx,KB-3-1 cytotox,KB-V1 cytotox,TGFb inhibitor,HepG2 tox
Cc1ccc(Nc2nc(C)nc(N)c2S(=O)(=O)c2ccccc2)cc1,/,/,i,i,6.6%,-1.3%
CC(C)c1ccc(C(=O)CC2(O)C(=O)N(CCc3ccccc3)c3ccc(Cl)cc32)cc1 (stereo not given),/,/,?,?,15.8µM*,-103.9%
COc1cc(/C=N/NC(=S)NC2CC3CC2C2C=CCC32)ccc1O (stereo not given),18.4µM*,?,?,?,?,-47.6%
Clc1ccc(OCCOCCNCc2ccccc2)cc1Cl,-28.0%,-23.6%,i,i,11.2µM*,-64.3%
CCc1cccc(NC(=O)c2sc3nc[nH]c(=O)c3c2C)c1,/,/,i,i,-0.7%,-2.0%
CN(Cc1ccccc1)C(=O)CSc1nnc(-c2ccco2)n1-c1ccccc1,10.1%,7.8%,i,3.66µM*,3.5%,-0.8%
C=CCSc1nc(N)c(C#N)c(-c2ccc(C)cc2)c1C#N,1.8%,-3.6%,i,i,1.2%,-3.4%
c1ccc(COc2ccc(OCCCCN3CCCC3)cc2)cc1,-0.8%,-14.6%,i,?,-14.7%,-19.9%
COc1ccc2[nH]c3c(c2c1)CCN1C(=O)C(CC(=O)NC/C=C(\C)CCC=C(C)C)C[C@H](C(=O)N(C(C)C)C(C)C)[C@@]31C (stereo not given in full),?,?,?,?,15.8µM*,-103.4%
COc1cccc(Cn2cnc3c(cnn3C(C)(C)C)c2=O)c1,/,/,/,/,-7.6%,-25.2%
CCOP(=O)(OCC)c1nc(-c2ccc(Cl)cc2Cl)oc1N1CCCCC1,18.4µM*,23.1µM*,i,?,?,7.7%
Cc1cc2oc(=O)c(CC(=O)NCCCN(C)C)c(C)c2c2occ(C(C)(C)C)c12,18.4µM*,5.8µM*,?,?,?,22.4µM*
CCN(CC)CCCNC(=S)N1CCN(c2nc(-c3ccccc3)cs2)CC1,16.4µM*,23.1µM*,i,i,?,-74.2%
CCOc1ccccc1C(=O)Nc1ccccc1-c1ccccc1,2.6%,-8.2%,?,14.6µM*,?,-17.5%
CCCc1ccc(S(=O)(=O)N2CCN(C(C)C(=O)NCc3ccc(OC)cc3)CC2)cc1 (stereo not given),-0.6%[9.24 µM],-0.6%,i,?,?,-26.1%
COc1ccc(CNC(=O)c2cc(C3CC3)nc3c2cnn3C(C)C)cc1,-5.7%,-2.9%,i,i,0.8%,-1.2%
CCNC(=S)Nc1ccc(Cl)c(C(F)(F)F)c1,-0.1%,-10.0%,?,23.1µM*,?,-19.3%
